In all, about 33,000 sequences were measured (“E-score (-0.5 to 0.5)”: median about -0.053, highest 2% from about 0.37 on). The entries come from a sample that favours the highest values as a whole.
Target: Hap1 (UniProt P0CE41)
Assay: PBM E-score (8-mer binding enrichment) (E-score (-0.5 to 0.5)); higher = stronger / more preferred TF binding
Conditions: protein concentration: 200 nM; construct: GST-DNA-binding domain
In short: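 Universal all-10-mer Agilent arrays, fresh or stripped once, were converted to double-stranded form by primer extension. GST-tagged yeast transcription factors from PURExpress in vitro transcription/translation, full-length or DNA-binding domain only, were applied at about 100-200 nM and detected with fluorescent anti-GST. After masliner normalisation, the Universal PBM Analysis Suite scored each ungapped eight-base word together with its reverse complement by E-score.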

Sequence of UniProt P0CE41 (P0CE41 whole entry): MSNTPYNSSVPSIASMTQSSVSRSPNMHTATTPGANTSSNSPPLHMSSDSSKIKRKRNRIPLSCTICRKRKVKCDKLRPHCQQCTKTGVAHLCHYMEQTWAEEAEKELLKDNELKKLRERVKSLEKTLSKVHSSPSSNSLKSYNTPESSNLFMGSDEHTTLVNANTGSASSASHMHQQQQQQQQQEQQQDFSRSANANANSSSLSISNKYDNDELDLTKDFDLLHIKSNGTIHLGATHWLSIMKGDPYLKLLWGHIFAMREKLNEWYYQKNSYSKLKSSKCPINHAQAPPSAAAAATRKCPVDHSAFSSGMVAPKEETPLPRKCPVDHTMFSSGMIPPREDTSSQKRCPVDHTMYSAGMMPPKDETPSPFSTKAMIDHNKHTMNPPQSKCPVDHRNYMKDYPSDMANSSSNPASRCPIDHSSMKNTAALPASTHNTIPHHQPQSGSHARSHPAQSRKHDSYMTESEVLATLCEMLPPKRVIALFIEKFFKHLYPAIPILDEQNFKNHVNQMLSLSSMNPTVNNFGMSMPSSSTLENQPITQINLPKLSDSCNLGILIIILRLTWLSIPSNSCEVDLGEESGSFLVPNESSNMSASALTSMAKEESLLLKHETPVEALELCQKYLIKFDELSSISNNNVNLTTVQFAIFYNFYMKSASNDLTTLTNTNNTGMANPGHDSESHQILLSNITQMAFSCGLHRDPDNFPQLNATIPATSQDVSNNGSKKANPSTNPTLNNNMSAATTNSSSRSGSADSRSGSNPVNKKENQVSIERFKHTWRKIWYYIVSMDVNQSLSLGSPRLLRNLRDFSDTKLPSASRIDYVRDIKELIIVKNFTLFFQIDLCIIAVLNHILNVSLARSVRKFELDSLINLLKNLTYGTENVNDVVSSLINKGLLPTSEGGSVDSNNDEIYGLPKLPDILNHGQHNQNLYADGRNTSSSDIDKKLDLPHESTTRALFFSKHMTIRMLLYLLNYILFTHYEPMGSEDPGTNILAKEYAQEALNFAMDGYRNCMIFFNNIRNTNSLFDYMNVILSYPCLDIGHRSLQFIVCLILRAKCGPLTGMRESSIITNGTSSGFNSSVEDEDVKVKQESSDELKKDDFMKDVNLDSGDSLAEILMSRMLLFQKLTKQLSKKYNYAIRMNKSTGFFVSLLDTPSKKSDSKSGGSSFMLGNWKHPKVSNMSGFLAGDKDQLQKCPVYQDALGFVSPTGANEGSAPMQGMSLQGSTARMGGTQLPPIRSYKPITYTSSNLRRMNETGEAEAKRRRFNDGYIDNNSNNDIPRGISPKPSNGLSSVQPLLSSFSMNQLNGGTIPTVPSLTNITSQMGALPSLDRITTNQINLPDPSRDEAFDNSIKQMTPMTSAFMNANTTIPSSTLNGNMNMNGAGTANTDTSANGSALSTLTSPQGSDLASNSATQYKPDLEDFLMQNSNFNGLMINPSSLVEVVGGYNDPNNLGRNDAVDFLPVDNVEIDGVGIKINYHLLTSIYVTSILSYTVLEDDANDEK

Sequence	PBM E-score
GACCGATC	0.341
CACGTCGA	-0.183
AGCCCTTG	-0.311
CGAAAGTA	0.0968
AATCCCCG	0.403
ATCTCGGG	0.356
GTTTTAGA	0.00012
GCCCAGCA	-0.0648
CTCCTAAC	-0.191
AGCCCCGA	0.333
GGCGAACC	0.0857
CGGTCGTA	0.383
GACCCAAA	-0.00261
GCCGCCGA	0.26
TCGGCCAA	0.256
AGTGAAAA	0.0463
AATTGTGG	-0.245
GCCGTTAA	0.346
TGGTTTAA	-0.161
CAGGTATG	-0.00123
CCGGTCCC	0.323
AACCGATG	0.193
ATAACGGG	0.228
TGACTCAA	-0.251

Sequence	PBM E-score
CGGACATC	0.365
CACGGACC	0.341
ATCAAGAG	-0.172
ATAGCCTA	-0.189
TACGGAAA	0.316
ATCCGCTA	0.306
ACCGAGCT	0.294
AGCGCCAT	-0.113
GATCCGAC	0.273
TATTCCGA	0.357
ATCGGGGA	0.386
TACCCCTA	-0.146
CTTTCGGA	0.399
CGGAGATC	0.411
TCCAAGGA	0.0272
GGCACGCC	-0.0738
CTCCGGAG	0.467
ATCGGATA	0.404
GGCCGTTA	0.333
GGGATTTA	0.327
CGAACCAG	-0.00442
CATAACCG	0.133
CAGATATC	0.199
AGATATCC	0.192

Sequence	PBM E-score
GCTCTAAC	0.0397
ACGATACG	-0.263
AGACCTCT	-0.208
AGTACTTC	0.153
GGGACCTA	0.116
GGGGGGTA	0.047
ATACCCGA	0.398
CTTTCGAC	-0.0279
GTCGGCGA	0.218
GACCACTC	0.0772
CACCGAAG	0.245
CGAGTTGC	-0.053
AGCCGATA	0.427
ACTAGGCG	-0.0773
CCGAGAGA	0.309
GATTTTGC	-0.0335
ACAGATCA	-0.0146
ATCCGCAT	0.289
CCGGGACA	0.299
CATTGAAA	-0.0176
TTACCGAA	0.233
GCCGGAGA	0.372
AGTCCGAA	0.416
ACCTTACT	0.105

Sequence	PBM E-score
CTGGCTTC	-0.194
CATCGGAG	0.292
AGACACGG	0.0548
CTCCGAGC	0.386
ATTGTCCA	-0.128
ATAGCCAG	-0.293
ACTCCCAT	-0.176
ACGGAACA	0.241
ACGGGCCG	0.29
ACGGGTTA	0.0135
ATATATCA	0.0242
CCGAAACC	0.298
CATCTCCG	0.435
GTACTGTA	-0.119
ATACGGAT	0.204
GAACCATA	-0.0291
GAGCCGGC	0.339
ATAAATCC	0.325
GTTTCCGA	0.379
CCGACGGA	0.386
GCCGGTCA	0.177
GGGATAGA	-0.0284
